Sampled rows, rich in hits. Any-hit rate of the full collection: about 19%.
HT1080 IDH1KD tx – toxicity to HT-1080 IDH1 knockdown cells (counter line) | HT-1080 IDH1 knockdown viability, ATP luminescence, 48 h | Potency, µM (doses to about 46.1 µM), without a hit: at the top dose activity, negative = toxicity, usual class: cytotoxic | 360,000 compounds, 2% hits | AID 686971;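 also: 0% = DMSO wells and -100% = cell-free medium wells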
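Assay cells: HT-1080 with IDH1 knockdown, 750 per well, RPMI/5% FBS. Exposure: 48 h at 37 °C following 2 h pre-incubation. Read: CellTiter-Glo luminescence; fitted concentration-response, curve class assigned.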
DT40 TDP1 no CPT – qHTS for Inhibitors of human tyrosyl-DNA phosphodiesterase 1 (TDP1): qHTS in cells in absence of CPT; 420,000 compounds, 15% hits; Potency, µM (titrated, usually from 46.2 µM), for the others: at the top dose activity change, negative = growth inhibition, hits mostly inhibitors; DT40 Tdp1-/- hTDP1 cells, no CPT, ATP luminescence, 48 h; also: nearly all actives have a fitted effect of over 55% in size
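Chicken DT40 Tdp1-/- cells complemented with human TDP1, screened without camptothecin (DMSO vehicle only), 400 cells/well. Compounds pin-transferred, cells incubated at 37 °C for at least 48 hr. Growth read as ATP-dependent luminescence (CellTiter-Glo, 30 min at RT).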
DT40 TDP1 CPT – growth inhibition of DT40 Tdp1-/-;hTDP1 cells with camptothecin (screen for TDP1 inhibitors); chicken DT40 Tdp1-/-;hTDP1 cells + 20 nM CPT, ATP luminescence, 48 h; Potency, µM (highest dose often 46.2 µM), inactives show at the highest dose activity change, negative = growth inhibition, actives largely listed as inhibitors; 420,000 compounds, 12% hits; AID 686979; also: nearly all actives have a fitted effect of over 55% in size
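Chicken DT40 Tdp1-/- cells stably complemented with human TDP1 were seeded at 400 cells/well in medium containing 20 nM camptothecin, exposed to pin-transferred compounds, and grown at 37 °C for at least 48 hr. Viability was read as ATP luminescence.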
HT1080NT lethal – kills 2HG-producing HT-1080-NT fibrosarcoma cells; HT-1080-NT fibrosarcoma viability, CellTiter-Glo ATP luminescence, 48 h; Potency, µM (titrated, usually from 46.1 µM), for the others: at the top dose activity, negative = less viability, usual class: cytotoxic; 360,000 compounds, 1.6% hits; AID 686970;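 also: NT is the 2HG producing partner of a matched IDH1 knockdown line; 0% = DMSO-treated cells and -100% = media-only wells without cells; nearly all actives have a fitted effect of over 55% in size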
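A 48-hour cytotoxicity screen used HT-1080-NT cells plated 2 hours before compound delivery. ATP-based CellTiter-Glo luminescence measured viability, normalized to DMSO and no-cell controls.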
KB-3-1 tox – kills parental KB-3-1 adenocarcinoma cells; Potency, µM (top dose mostly 46.1 µM), hits mostly cytotoxic; AID 1347075; KB-3-1 viability, CellTiter-Glo ATP luminescence, 72 h; 400,000 compounds, 1.4% hits; also: nearly all actives have a fitted effect of over 60% in size
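Cytotoxicity measured as CellTiter-Glo luminescence after 72 h at 37 C. Compound titrations were pinned onto drug-naive KB-3-1 parental adenocarcinoma cells grown in DMEM with 10% FBS, and normalized data fitted to concentration-response curves.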
KB-V1 cytotox – KB-V1 MDR subline cytotoxicity | KB-V1 MDR cells viability, CellTiter-Glo, 72 h | Potency, µM (titrated, usually from 46.1 µM), hits mostly cytotoxic | 400,000 compounds, 3.4% hits; also: nearly all actives have a fitted effect of over 60% in size
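Compound-treated KB-V1 multidrug-resistant cells, 72 h, 37 degrees C; viability by CellTiter-Glo. Fitted qHTS curves give the values.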
* = called active by the depositor; i = inactive; u = inconclusive; x = no result given. Calls follow the shape of the dose curve; as a rule, active = well fitted curve in the direction sought with a large enough effect; inconclusive = small, poorly fitted or top-dose-only effect, or another doubt; inactive = no such curve, though single readings can be large; an effect the other way counts as inactive or inconclusive. Unless noted, % is scaled to controls: 0 for no effect and ±100 for the full control effect; potency is read from the fitted curve at half-maximal effect.

SMILES	HT1080 IDH1KD tx	DT40 TDP1 no CPT	DT40 TDP1 CPT	HT1080NT lethal	KB-3-1 tox	KB-V1 cytotox
Cc1ccc(C)c(Sc2ccc(NC(=O)CCl)cc2)c1	-19.0%	18.4µM*	16.4µM*	-15.7%	20.6µM*	u
CN(Cc1cnn(-c2ccc(F)cc2)c1)C(=O)[C@H]1O[C@@H](n2cnc3c(N)ncnc32)[C@H](O)[C@@H]1O	2.8%	-0.8%	-10.5%	13.8%	i	i
O=C(N/N=C\c1ccc([N+](=O)[O-])s1)C1COc2ccccc2O1 (centres undefined)	-6.3%	5.8µM*	2.91µM*	u	i	i
CC(=O)Nc1ccc(S(=O)(=O)Nc2cccc(-c3nc4cc(C)ccc4o3)c2)cc1	15.3%	20.6µM*	20.6µM*	-0.7%	18.4µM*	u
O=C(COC(=O)/C=C/c1ccc(Cl)c(Cl)c1)NC1CCS(=O)(=O)C1 (centres undefined)	9.2%	18.4µM*	10.3µM*	13.1%	i	u
CCN(c1ccccc1)S(=O)(=O)c1cccc(C(=O)N(C)CCOc2ccccc2)c1	4.6%	20.6µM*	14.6µM*	-2.2%	i	u
COc1ccc2c(c1)CCc1c(C(=O)Nc3ccc(OC)cc3OC)noc1-2	x	-14.0%	-1.4%	x	i	i
CC(=O)NCCNC(=O)C1(C)Cc2c(-c3ccccc3)ccnc2O1 (centres undefined)	1.2%	-12.7%	-15.5%	u	i	i
CC(C)c1ccc2[nH]c3c(c2c1)CCCC3=O	u	-22.3%	3.4%	20.6µM*	i	13µM*
COc1ccc(-n2nc(C(=O)NCc3ccc(F)cc3Cl)c3c4ccccc4n(C)c3c2=O)cc1Cl	x	-0.6%	-1.0%	x	i	u
CCCN1C(=O)CN(C2CCCCCC2)C(=O)C1c1ccc(C)cc1 (centres undefined)	-6.3%	u	u	11.7%	i	i
Cc1ccc([N+](=O)[O-])cc1CN1CCN(c2ncc(Cc3ccccc3)cn2)CC1	u	u	u	-14.6%	u	u
Cc1ccc(NCc2cc3cc4c(cc3n(CC(=O)Nc3ccc(F)cc3F)c2=O)OCCO4)cc1	x	x	x	x	u	i
O=[N+]([O-])c1c(NCCCO)cc(N2CCN(Cc3ccc4c(c3)OCO4)CC2)c2nonc12	-21.6%	5.8µM*	6.51µM*	-22.3%	i	16.4µM*
COC(=O)C1CCN(c2nc3ccccc3nc2C(C#N)C(=O)OCC(C)C)CC1 (centres undefined)	6.5%	11.6µM*	23.1µM*	13.0%	i	i
Nn1c(SCC(=O)N2CCOCC2)nnc1-c1cccnc1	7.7%	1.8%	-2.9%	3.4%	i	i
Cc1cnc(CNc2nc(-c3ccccc3Cl)nc3ccccc23)cn1	x	-13.9%	-15.1%	x	x	x
COc1cc(C2=NOC(C(=O)Nc3ccc(C)cc3)C2)cc(OC)c1OC (centres undefined)	-16.5%	11.2µM*	12.6µM*	3.8%	i	i
Cc1ccc(S(=O)(=O)N2CCc3cc(C(=O)NCCc4ccccc4)ccc32)cc1	x	-28.2%	u	x	i	i
COC(=O)CNc1c(-c2ccccn2)nc2ccc(Br)cn12	8.1%	-22.8%	5.6%	17.5%	i	5.17µM*
CCCC(=O)Nc1ccc(C(N)=O)cc1	16.6%	-13.9%	27.5%	15.8%	i	i
CCn1c(=O)cc(OCC(=O)NC2CC2)c2ccccc21	-1.6%	30.0%	2.1%	-19.6%	i	i
Cn1c(CNC(=O)CSc2n[nH]c(-c3ccccc3)n2)nc2ccccc21	x	-1.2%	8.0%	x	i	i
CCC1CCCCN1CCCNC(=O)c1ccc2nc(N3CCC(C)CC3)sc2c1 (centres undefined)	u	u	u	u	u	i
